# Source: PubChem BioAssay (EPA / NIEHS)
# Inconclusive results are not listed. Activity calls are given as the source filed them. Rule for the calls: active = hit-call score of the fitted dose curve at least 0.9, where 1 is the maximum; inconclusive = response in the unintended direction; inactive = score below 0.9. Peptide text beside a SMILES is read from it.
# Biological target: human Thyroid Receptor alpha (THRa1), THRA (gene 7067) (UniProt P10827)
# Assay: ATG_THRa1_TRANS: Attagene TRANS-FACTORIAL HepG2 Assay for human Thyroid Receptor alpha (THRa1) (AID 2283014)
# Method: ATG_TRANS is a cell-based, multiplexed-readout assay that uses HepG2, a human liver cell line, with measurements taken at 24 hours after chemical dosing in a 24-well plate.ATG_THRa1_TRANS is one of 30 assay component(s) measured or calculated from the ATG_TRANS assay. It is designed to make measurements of mRNA induction, a form of inducible reporter, as detected with fluorescence intensity signals by Reverse transcription polymerase chain reaction (RT-PCR) and Capillary electrophoresis technology.Data from the assay component ATG_THRa1_TRANS was analyzed into 1 assay endpoint. This assay endpoint, ATG_THRa1_TRANS, was analyzed in the positive analysis fitting direction relative to DMSO as the negative control and baseline of activity. Using a type of inducible reporter, measures of mRNA for gain-of-signal activity can be used to understand the reporter gene at the transcription factor-level as they relate to the gene THRA. Furthermore, this assay endpoint can be referred to as a primary readout, because this assay has produced multiple assay endpoints where this one serves a reporter gene function. To generalize the intended target to other relatable targets, this assay endpoint is annotated to the nuclear receptor intended target family, where the subfamily is non-steroidal.
# Human liver HepG2 cells are transiently transfected with multiple reporter transcription units (MRTUs) in 6-well plates using FuGene 6 reagent (Roche; 3 ml FuGene/1 mg DNA). The MRTU constructs are regulated by a cis-regulating element (promoter). […] A major difference between the CIS and TRANS system is that in CIS activities of endogenous TFs are measured, whereas the TRANS assay evaluates changes in activities of exogenous, chimeric NR-Gal4 proteins. […] At the end of 24 hour incubation, total RNA was isolated using TriZol reagent (Invitrogen). The isolated RNA is then reverse-transcribed using oligo(dT) primer and Mo-MLV reverse transcriptase (Invitrogen) with DNAse I (Ambion) treatment for 30 min. The one-tenth of the produced cDNA was amplified by PCR using Taq DNA polymerase (Invitrogen) and two reporter sequence-specific primers. The PCR products were fluorescently labeled by primer extension with 6-arboxyfluorescein (6-FAM) 5'-labeled reporter sequence-specific primer (2 min at 95 C, 20 s at 68 C and 10 min at 72 C) and these products were digested with 5U of HpaI (New England Biolabs) for 2h at 37 C. The fragments were purified using Qiaquick PCR columns (Qiagen), analyzed on an ABI 3130xL genetic analyzer (Applied Biosystems) with peak positions identified by using a set of X-rhodamine (ROX)-labeled MapMarker1000 molecular weight standards (BioVentures). The raw capillary electrophoresis data was processed using Attagraph software (Attagene).
# Sequence of human Thyroid Receptor alpha (THRa1), THRA (gene 7067) (P10827 whole entry, looked up): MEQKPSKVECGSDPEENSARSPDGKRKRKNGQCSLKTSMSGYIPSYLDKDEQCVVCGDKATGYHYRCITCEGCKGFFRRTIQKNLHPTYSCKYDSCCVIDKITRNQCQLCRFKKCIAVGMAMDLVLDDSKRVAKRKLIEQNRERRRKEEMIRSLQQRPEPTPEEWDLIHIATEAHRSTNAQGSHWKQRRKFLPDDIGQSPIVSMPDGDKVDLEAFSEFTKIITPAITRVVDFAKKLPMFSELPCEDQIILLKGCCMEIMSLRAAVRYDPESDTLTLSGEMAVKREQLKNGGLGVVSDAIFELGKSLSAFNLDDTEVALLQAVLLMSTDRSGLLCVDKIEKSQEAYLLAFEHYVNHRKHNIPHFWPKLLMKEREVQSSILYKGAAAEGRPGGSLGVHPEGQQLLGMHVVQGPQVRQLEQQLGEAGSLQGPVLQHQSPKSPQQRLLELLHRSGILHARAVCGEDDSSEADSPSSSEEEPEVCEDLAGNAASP
SMILES,outcome,AC50
CC1=NN(c2ccc(S(=O)(=O)O)cc2)C(=O)C1N=Nc1ccccc1 (stereo not given),inactive,–
CC1(C)[C@@H]2CC[C@@]1(C)C(=O)C2,inactive,–
CCc1occc(=O)c1O,inactive,–
Cc1ccc([N+](=O)[O-])cc1N,inactive,–
C=C[C@@]1(C)CC(=O)[C@]2(O)[C@@]3(C)[C@@H](O)CCC(C)(C)[C@@H]3[C@H](O)[C@H](OC(C)=O)[C@@]2(C)O1,–,33.4 µM (active)
Clc1cccnc1,inactive,–
CCCCOCC(C)O (stereo not given),inactive,–
CC/C=C\CCOC(=O)c1ccccc1O,inactive,–
CCCC(CC)c1ccccc1 (stereo not given),inactive,–
O=c1c(O)c(-c2ccc(O)cc2O)oc2cc(O)cc(O)c12,inactive,–
CCCCCCCCCCCCCCCCCCOS(=O)(=O)O,inactive,–
CCCCCCC=O,inactive,–
CC(c1cc(C(C)(C)C)cc(C(C)(C)C)c1O)c1cc(C(C)(C)C)cc(C(C)(C)C)c1O,inactive,–
CCC(C)c1ccccc1 (stereo not given),inactive,–
COC(=O)C=Cc1ccccc1,inactive,–
O=C(O)/C=C/c1ccccc1,inactive,–
CC(=O)CCC=C(C)C,inactive,–
COC(=O)[C@H](Cc1ccccc1)NC(=O)[C@@H](N)CC(=O)O (H-Asp-Phe-OMe),inactive,–
CC(=O)OC(C)c1ccccc1 (stereo not given),inactive,–
C=Cc1cccc(C)c1,inactive,–

SMILES,outcome,AC50
Nc1ncnc2nc[nH]c12,inactive,–
CCCCCCCCCCCCCC(=O)OC(C)C,inactive,–
C[Si](C)(C)N[Si](C)(C)C,inactive,–
C=CC(=O)O[C@H]1C[C@@H]2CC[C@@]1(C)C2(C)C,inactive,–
CCOC(=O)C1=NN(c2ccc(Cl)cc2Cl)C(C)(C(=O)OCC)C1 (stereo not given),inactive,–
CCCCCCCCCC(C)=O,inactive,–
CC=CC(=O)OCC(C)C,inactive,–
Nc1ccc(Cl)c(N)c1,inactive,–
C1CCSC1,inactive,–
C/C=C/C=C/CCCCCCCO,inactive,–
CCC(C)(O)CCCC(C)C (stereo not given),inactive,–
CN1CCN(C)CC1,inactive,–
C[Si]1(C)O[Si](C)(C)O[Si](C)(C)O[Si](C)(C)O[Si](C)(C)O1,inactive,–
CC1CCC(C(C)(C)S)C(=O)C1 (stereo not given),inactive,–
Cc1noc(NS(=O)(=O)c2ccc(N)cc2)c1C,inactive,–
C=Cc1ccc(OC(C)=O)cc1,inactive,–
Cc1c[nH]c(=O)[nH]c1=O,inactive,–
CCOB(OCC)OCC,inactive,–
Nc1ccc(O)c([N+](=O)[O-])c1,inactive,–
C=C(C)C(=O)OCCCCCCCCCCCC,inactive,–
